Screens as filed in PubChem BioAssay.
Pf growth 96h: Primary qHTS for delayed death inhibitors of the malarial parasite plastid, 96 hour incubation; Potency, µM (doses to about 28.7 µM), without a hit: top-dose activity change, negative = inhibition, actives largely listed as inhibitors; P. falciparum luciferase reporter growth, 96 h; 6.9% of 320,000 active; note: potency is the fitted concentration of half-maximal effect; % is set by controls: 0 for no effect and ±100 for the full control effect
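Readout is luminescence from an integrated firefly luciferase in P. falciparum. Red cells, 2% hematocrit and 0.05% parasitemia final, were cultured with compound through two parasite generations (96 hours) at 37 C, 5% CO2.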
Pf growth 48h: Primary qHTS for delayed death inhibitors of the malarial parasite plastid, 48 hour incubation; P. falciparum luciferase growth in erythrocytes, 48 h; Potency, µM (titrated, usually from 28.7 µM), for inactives: top-dose activity change, negative = inhibition, usual class: inhibitors; 5.9% of 310,000 active; note: potency is the fitted concentration of half-maximal effect; % is set by controls: 0 for no effect and ±100 for the full control effect
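Luciferase-expressing P. falciparum in infected erythrocytes (2% hematocrit, 0.1% parasitemia final) in RPMI 1640/0.5% Albumax were exposed to compound for 48 hours at 37 C, 5% CO2; growth read as luminescence.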
Sm TGR block: qHTS Assay for the Inhibitors of Schistosoma Mansoni Peroxiredoxins; purified TGR, DTNB reduction, TNB absorbance 405 nm; Potency, µM (doses to about 114 µM), for the others: at the top dose activity change, negative = inhibition, most hits filed as inhibitors; 3% of 360,000 active; AID 485364, 2010; note: potency is the fitted concentration of half-maximal effect; % is set by controls: 0 for no effect and ±100 for the full control effect; nearly all actives have a fitted effect of over 60% in size
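Kinetic colorimetric format: TGR-catalysed, NADPH-driven DTNB reduction monitored via TNB absorbance. Enzyme dispensed at 20 nM; compound exposure 15 min at room temperature before reaction start.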
NS1 inh: qHTS Assay for Inhibitors of Influenza NS1 Protein Function; Potency, µM (series often up to 46.1 µM), without a hit: at the highest dose activity, positive = more growth; 0.4% of 270,000 active; calls by dose curve; note: potency is the fitted concentration of half-maximal effect; actives are rising curves; nearly all actives have a fitted effect of over 50% in size
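OD600 was taken as the measure of yeast growth restored by compound in an NS1-expressing S. cerevisiae strain. Cells had been washed out of glucose medium and diluted 1:100 into galactose -URA medium, pH 6.0.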
Shiga toxin inh: A qHTS for Small Molecule Inhibitors of Shiga Toxin; Vero cells, Shiga toxin protein synthesis inhibition reporter; inhibition, % at 38.7 µM; 9.2% of 290,000 active; in the data active = inhibition mostly above about 28%, no sharp cut-off; inactive = mostly below about 43%; note: 0% is about no effect
Cycloheximide cs: Cycloheximide Counterscreen for Small Molecule Inhibitors of Shiga Toxin | cell reporter, cycloheximide protein synthesis inhibition counterscreen | max response, % | 12% of 300,000 active | AID 2314, 2010; in the data active = max response mostly above about 13%, no sharp cut-off; inactive = mostly below about 14%; note: read at 38.3 µM for the half of the compounds with a filed dose; 0% is about no effect
* hit, by the source's call; u = inconclusive; x = no result given; [ ] = another dose, or the depositor's remark. Only some compounds are listed: those with a hit (about 21% of all), similar ones and a draw of the others. Unless noted, calls come from the whole dose curve; as a rule, active = well fitted curve in the direction sought with a large enough effect; inconclusive = small, poorly fitted or top-dose-only effect, or another doubt; inactive = no such curve, though single readings can be large; an effect the other way counts as inactive or inconclusive.

SMILES	Pf growth 96h	Pf growth 48h	Sm TGR block	NS1 inh	Shiga toxin inh	Cycloheximide cs
Cc1ccc(C(c2c(C)nn(-c3ccccc3)c2N)c2c(C)nn(-c3ccccc3)c2N)cc1	13µM*	10µM*	-9%	8%	-7	-4
COc1cccc(NC(=S)N(CCc2ccc(OC)c(OC)c2)Cc2ccccn2)c1	u	u	10%	-8%	-7	1
O=[N+]([O-])c1cc(C=Nc2cccc3c(O)cccc23)ccc1Cl	-28%	21%	40µM*	-18%	14	4
Cc1nonc1C(=O)N/N=C/c1cccc(O)c1	2.1µM*	-15%	11µM*	-12%	65*	54*
O=C(NCC1CCCO1)c1cccc(Oc2c(Cl)cccc2[N+](=O)[O-])c1 (centres undefined)	-21%	u	5%	-10%	20	8
CCN(CC)CCCNC(=S)N(Cc1cccnc1)Cc1cc2cccc(C)c2[nH]c1=O	u	u	0%	3%	13	-2
COc1ccc(NS(=O)(=O)c2cc(NC(=O)c3ccco3)ccc2N2CCCCC2)cc1	9.3µM*	u	0%	10%	17	8
O=C(CCN1C(=O)/C(=C/c2ccccc2)SC1=S)N[C@@H](CO)Cc1ccccc1	13µM*	1%	7%	-2%	-9	-10
O=C(c1ccc(F)cc1)c1cc2ccc(O)cc2oc1=O	56%	-11%[0.00184 µM]	-8%	-32%	25	12
Cc1ccc(S(=O)(=O)N(C)c2ccccc2C(=O)NC2CCCC2)cc1	u	-20%	-1%	2%	8	3
C/C(CC(=O)Nc1ccc2c(c1)OCCO2)=N\NC(=O)c1ccc([N+](=O)[O-])cc1Cl	-2%	-11%	-21%	22%	4	14
Cc1ccc(-n2c(=O)c3ccc(C(=O)NCc4ccco4)cc3n(CC(=O)Nc3ccc(C)c(F)c3)c2=O)cc1	x	x	-6%	x	x	x
Cc1cc(C)n(CCC(=O)N/N=C/c2ccc(Cl)c([N+](=O)[O-])c2)n1	5%	-3%	1%	-4%	-6	-1
CC(C)c1nnc(NC(=O)CSc2ccccc2)s1	x	24%	1%	5%	18	34*
COc1cccc(NC(=O)CSc2c(C)cnc3c2c(=O)n(C)c(=O)n3C)c1	x	x	8%	x	x	x
O=C(Nc1ccccc1-c1ccccc1)c1ccc(=O)[nH]n1	15µM*	81%	63%	-5%	83*	46*
CCNC(=S)Nc1cccc(S(=O)(=O)Nc2ccccc2OC)c1	3%	-16%	1.8µM*	4%	11	4
CC(C)CCNC(=O)c1cccc(S(=O)(=O)N2CCc3ccccc32)c1	u	x	-4%	-7%	-15	-1
O=C1c2ccccc2NC(c2cnc3ccccc3n2)N1O (centres undefined)	12%	343%	-27%	-123%	71*	49*
COc1cc(CCC(=O)Nc2c(C(=O)N3CCN(c4ccccc4)CC3)oc3ccccc23)on1	-20%	u	-15%	-21%	-9	-3
CC(NC(=O)c1ccc([N+](=O)[O-])o1)C12CC3CC(CC(C3)C1)C2 (centres undefined)	29%	6.6µM*	u	-76%	45*	35*
O=S1(=O)C=C(Sc2nc3cc(Cl)ccc3o2)c2ccccc21	19%	u	1.6µM*	9%	40	18*
COc1ccc(OC)c(NC(=O)c2csc(Cl)c2OC)c1	21%	27%	10%	-47%	14	21*
CCc1ccc(C(=O)C(C)CN2CCCCC2)cc1 (centres undefined)	1.5µM*	-6%	x	x	x	x
Clc1ccc(CSc2ncn[nH]2)cc1	26%	34%	14%	-14%	45	14
SMILES	Pf growth 96h	Pf growth 48h	Sm TGR block	NS1 inh	Shiga toxin inh	Cycloheximide cs
CC1CCCC(C)N1C(=O)COc1ccc(C(=O)Nc2ccccc2N2CCOCC2)cc1 (centres undefined)	u	u	-9%	x	-35	-2
COc1cc(/C=N/NC(=O)CSc2cc(C)c(Br)cc2C)ccc1O	x	2%	-9%	17%	-9	-1
COc1ccc(C(=O)N/N=C/c2ccc(OC)c(COc3ccccc3)c2)cc1	u	10%	-1%	10%	10	11
CC(=O)c1ccc(NC(=O)c2ccc3c(=O)n4c(nc3c2)CCCCC4)cc1	18%	u	-14%	1%	16	7
N#C/C(=C(/O)CCl)c1nc2ccccc2[nH]1	10µM*	u	25µM*	x	-3	7
CCN(CC1CCCO1)C(=O)c1cc(COc2ccc(F)cc2F)on1 (centres undefined)	141%	51%	0%	-2%	17	7
Cc1ccc(SCC(=O)NCc2ccc(F)cc2)cc1	2%	2%	4%	-6%	-13	-4
COc1ccc(NC(=O)Cc2c(C(=O)O)[nH]c3ccccc23)cc1OC	x	x	0%	x	x	x
Cc1ccc(S(=O)(=O)Cn2nnnc2C(c2ccc(F)cc2)N2CCCCC2)cc1 (centres undefined)	-11%	u	14%	-36%	-13	1
CN1CCN(CC(=O)N2CCn3c4c(c5cc(C6CCCCC6)ccc53)CCCC42)CC1 (centres undefined)	u	7.4µM*	-1%	-75%	1	-2
CCCc1cc(C(=O)Nc2cccc(Cl)c2C)no1	-17%	102%	1%	-19%	66*	52*
CCCCn1c(-c2ccco2)nc2ccccc2c1=O	18%	-8%	56µM*	-15%	17	6
COc1ccccc1NC(=O)Cn1ccn(-c2cccc3ccccc23)c(=O)c1=O	-3%	u	-4%	x	x	x
CCC(CO)n1c(=S)[nH]c2cc(OC)c(OC)cc2c1=O (centres undefined)	65%	9%	9%	x	23	12
CCOc1ccc(C(=O)NCC(c2cccs2)N(C)C)cc1OCC (centres undefined)	-23%	-10%	0%	-3%	-6	2
CCCCCCCCCCCCOCCCN	u	-11%	x	x	x	x
O=C(C1=C(O)C(=O)N(CCN2CCOCC2)C1c1ccccc1)c1cccs1 (centres undefined)	x	x	x	-16%	x	x
O=C(Cn1c(=O)c2c(ncn2Cc2ccccc2)n(Cc2ccccc2)c1=O)N1CCc2ccccc21	x	3.3µM*	3%	11%	-23	-3
COc1ccc(C(=O)C[n+]2ccc3c(c2)nc(-c2ccccc2)n3C)cc1	33%	2.3µM*	5%	12%	-10	-2
Cc1ccc(-c2nc(CS(=O)(=O)CC(=O)NCCCN(Cc3ccccc3)C(C)C)c(C)o2)cc1	6%	u	-32%	19%	-9	-3
O=C(O)C1=C[C@H](c2ccc(F)cc2)C[C@H](OCc2ccc(CO)cc2)O1	-2%	44%	35µM*	4%	3	0
